Data from PubChem BioAssay.
Values joined by “and” are separate entries in the source; they are usually repeats but may differ in a detail not shown here. Identical values can stand only once. Active and inactive are the calls of the source. No rule for the calls is given here.

Assay: liver-stage malaria parasite load reduction – cell-based, known kinase inhibitor set, luminescence, hepatoma host viability (AID 624392);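 also: infected cells incubated roughly two days before readout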
Details: Plasmodium liver stage in hepatoma cells, luciferase luminescence, concentration not given here; liver cell % of control: measured here: host liver cell viability; parasite % of control: stronger effect = lower value

SMILES | liver cell % of control | parasite % of control
Nc1nccc(-c2c(-c3ccc(F)cc3)ncn2C2CCNCC2)n1 | 79.4% and 93.7% | 77.2% (inactive) and 61.2% (inactive)
NC(=O)c1ccc2c(-c3ccnc(NCCCO)n3)c(-c3ccc(F)cc3)nn2c1 | 85.3% | 58.4% (inactive)
Cn1cc(C2=C(c3cn(CCCSC(=N)N)c4ccccc34)C(=O)NC2=O)c2ccccc21 | 100% | 330% (inactive)
O=C1NC(=O)C(c2c[nH]c3ccccc23)=C1c1c[nH]c2ccccc12 | 97.5% | 26.7% (inactive)
Fc1cccc(COc2ccc(Nc3ncnc4sc(-c5ccco5)cc34)cc2Cl)c1 | 85.8% | 129% (inactive)
Fc1cccc(COc2ccc(Nc3ncnc4cc(-c5ccc[nH]5)sc34)cc2Cl)c1 | 45.8% | 16.2% (inactive)
C#Cc1cccc(Nc2ncnc3ccc(OCCCCNCCS(C)(=O)=O)cc23)c1 | 80.2% | 197% (inactive)
Cn1cc(C2=C(c3cn(CCCN)c4ccccc34)C(=O)NC2=O)c2ccccc21 | 148% | 23.2% (inactive)
O=S1CCN(Cc2ccc(-c3ccc4ncnc(Nc5ccc(OCc6ccccc6)c(Cl)c5)c4c3)o2)CC1 | 98.4% | 108% (inactive)
O=C1NC(=O)C(c2ccccc2Cl)=C1Nc1cccc(O)c1 | 91.7% | 148% (inactive)
NC(=O)c1ccc(-c2nc(-c3ccc4c(c3)OCO4)c(-c3ccccn3)[nH]2)cc1 | 92.1% | 99.9% (inactive)
CN(C)CCOc1ccc(-c2nc(-c3ccc4c(c3)CC/C4=N\O)c(-c3ccncc3)[nH]2)cc1 | 69.4% | 215% (inactive)
FC(F)(F)c1cccc(Nc2nccc(-c3cnn4nc(-c5ccccc5)ccc34)n2)c1 | 97.2% | 79.6% (inactive)
Nc1ncnc2occ(-c3ccc(NC(=O)Nc4cc(C(F)(F)F)ccc4F)cc3)c12 | 62.2% and 49.5% | 12.5% (inactive) and 10.2% (inactive)
Cn1cc(/C=C2\C(=O)Nc3cccnc32)c2ccccc21 | 210% | 18.2% (inactive)
Cc1ccc(O)cc1Nc1ccnc2cc(-c3ccccn3)ccc12 | 100% | 65.6% (inactive)
Cn1c(-c2nonc2N)nc2cnccc21 | 87.4% | 106% (inactive)
Fc1ccc(-c2nc3n(c2-c2ccncc2)CCS3)cc1 | 122% | 126% (inactive)
COc1ccc(-c2oc3ncnc(N)c3c2-c2ccc(NC(=O)Nc3cc(C(F)(F)F)ccc3F)cc2)cc1 | 50% | 186% (inactive)
NS(=O)(=O)c1ccc(N=Nc2c(O)[nH]c3ccc(Cl)cc23)cc1 | 91.6% | 111% (inactive)

Assay: altered dexamethasone sensitivity, NF-kB reporter, cell-based, luciferase, IL-1B stimulus (AID 624486);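 as to percent of negative control (+Dex): 100% = mean signal of vehicle control wells on the plate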
Details: IL-1B + dexamethasone, luminescence; percent of negative control (+Dex): actives lie on both sides, concentration not given here; z-score: measured here: IL-1B alone, no Dex

SMILES | percent of negative control (+Dex) | z-score
CCn1c(-c2nonc2N)nc2c(C#CC(C)(C)O)nc(OC[C@@H](N)c3ccccc3)cc21 | 108% (inactive) | 3.72
COc1ccc(-c2cc3c(N)ncnc3o2)cc1 | 118% (inactive) | 2.92
COc1cc(/C=N/Nc2ncnc3[nH]ncc23)ccc1O | 87.5% (inactive) | -0.055
CN(C)c1cc2c(Nc3ccc4nc(Cc5ccccc5)[nH]c4c3)ncnc2cn1 | 77% (inactive) | -0.53
FC(F)(F)c1ccc(-c2nn3ncccc3c2-c2ccnc(Nc3ccc4c(c3)OCCO4)n2)cc1 | 110% (inactive) | 0.735
NS(=O)(=O)c1ccc(N=Nc2c(O)[nH]c3ccc(C(=O)NCCCn4ccnc4)cc23)cc1 | 83% (inactive) | -0.125
CN1C(=O)C(c2c[nH]c3ccccc23)=C(c2c[nH]c3ccccc23)C1=O | 96.5% (inactive) | -0.615
CN(c1ccc(NC(=O)Nc2ccc(OC(F)(F)F)cc2)cc1)c1ccnc(Nc2cccc(S(N)(=O)=O)c2)n1 | 81.5% (inactive) | -0.645
Cn1cc(C2=C(c3c4n(c5ccccc35)CCC(CN)C4)C(=O)NC2=O)c2ccccc21 (stereo not drawn) | 89.5% (inactive) | -0.37
